KinaseGlo FLuc = Counterscreen for Luciferase (Kinase-Glo TM) Inhibition; Kinase-Glo luciferase, ATP luminescence, 8 min; Potency, µM (titrated, usually from 38.3 µM), for the others: at the top dose activity change, negative = inhibition, most hits filed as inhibitors; 200,000 compounds, 0.28% hits; AID 1379, 2008; also: % is scaled to controls: 0 for no effect and ±100 for the full control effect; nearly all actives have a fitted effect of over 60% in size
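Recombinant Kinase-Glo luciferase, 10 uM ATP (linear range), luciferin; imidazole pH 7.2 / KCl / MgCl2 / Tween / BSA buffer; 8 min RT; luminescence.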
Rab9 promoter act = qHTS Assay for Rab9 Promoter Activators | 320,000 compounds, 2.8% hits | Huh7 Rab9 promoter-luciferase reporter, luminescence, 24 h | Potency, µM (top dose mostly 9.22 µM), for inactives: at the top dose activation, negative = inhibition, usual class: activators; also: % of control where 0% means no effect; nearly all actives have a fitted effect of over 60% in size
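Luminescence read-out: Huh7 cells stably expressing Rab9-luciferase, treated 24 h with compound at 37 °C, then lysed with luciferase reagent for 10 min at ambient before reading.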
ELG1 genotoxic = qHTS screen for small molecules that induce genotoxicity in human embryonic kidney (HEK293T) cells expressing luciferase-tagged ELG1 | HEK293T ELG1-luciferase reporter, luminescence, 16 h | Potency, µM (highest dose often 46 µM), inactives show at the top dose activity change, positive = activation, actives largely listed as activators | 330,000 compounds, 1.3% hits | AID 504466, 2011; also: % of control where 0% means no effect; nearly all actives have a fitted effect of over 60% in size
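Genotoxicity was scored as increased ELG1-luciferase reporter signal, measured by ONE-Glo luminescence (30 min, room temperature). Compound or vehicle exposure of the HEK293T reporter cells lasted 16 hr at 37°C.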
SMN2 splice enh = qHTS Assay for Enhancers of SMN2 Splice Variant Expression. Potency, µM (series often up to 46.1 µM), inactives show at the highest dose activity change, positive = activation, hits mostly activators. HEK293 SMN2-luciferase splicing reporter, luminescence, 30-36 h. 210,000 compounds, 2.8% hits; also: % of control where 0% means no effect; nearly all actives have a fitted effect of over 55% in size
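qHTS luciferase splicing reporter: luminescence rises when SMN2 exon 7 is included in transfected HEK293 cells. Compound exposure lasted 30-36 h at 37C, with 4.5 mM final sodium butyrate as control, followed by a ONE-Glo read.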
NPC1 promoter act = qHTS Assay for NPC1 Promoter Activators. Huh7 NPC1 promoter luciferase reporter, 24 h. Potency, µM (doses to about 9.22 µM), for the others: top-dose activation, usual class: activators. 320,000 compounds, 2.4% hits. AID 485313, 2010; also: % of control where 0% means no effect; nearly all actives have a fitted effect of over 60% in size
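NPC1 promoter–luciferase Huh7 cells; 24 h compound; luminescence.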
FLuc counter = qHTS profiling assay for firefly luciferase inhibitor/activator using purifed enzyme and Km concentrations of substrates (counterscreen for miR-21 project); Luciferin 4-monooxygenase (Photinus pyralis), P08659; purified FLuc, Km substrates, luminescence inhibition; Potency, µM (doses to about 57.5 µM), for inactives: at the top dose activity change, negative = inhibition, hits mostly inhibitors; 360,000 compounds, 6.9% hits;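 also: plate controls were vehicle for no effect and reference inhibitor for full effect; nearly all actives have a fitted effect of over 55% in size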
Target sequence (P08659 whole entry, looked up): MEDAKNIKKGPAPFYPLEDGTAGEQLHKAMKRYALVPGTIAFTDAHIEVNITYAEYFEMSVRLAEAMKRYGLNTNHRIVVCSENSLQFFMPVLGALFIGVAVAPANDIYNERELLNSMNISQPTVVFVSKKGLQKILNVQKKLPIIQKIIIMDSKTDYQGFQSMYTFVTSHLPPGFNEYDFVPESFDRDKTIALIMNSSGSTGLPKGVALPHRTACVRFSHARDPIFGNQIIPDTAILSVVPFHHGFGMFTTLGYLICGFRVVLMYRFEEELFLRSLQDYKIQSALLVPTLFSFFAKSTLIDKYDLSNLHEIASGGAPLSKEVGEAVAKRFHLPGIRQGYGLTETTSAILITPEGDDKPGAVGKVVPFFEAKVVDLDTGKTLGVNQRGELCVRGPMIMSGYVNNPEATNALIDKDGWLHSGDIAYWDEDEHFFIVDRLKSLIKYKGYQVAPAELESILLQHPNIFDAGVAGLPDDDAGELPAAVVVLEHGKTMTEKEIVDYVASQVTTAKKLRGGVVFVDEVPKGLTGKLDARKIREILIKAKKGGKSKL
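Purified P. pyralis luciferase, 10 nM final, with Km-level 10 uM D-luciferin and 10 uM ATP in 50 mM Tris acetate pH 7.5, 10 mM Mg acetate, 0.01% Tween-20, 0.05% BSA; 6-point qHTS titration about 60 µM downward; luminescence read.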
Active calls of the source: *; ? = inconclusive; . = not tested or not shown; [ ] = remark or other dose. Most compounds without a hit are left out; they make up all but 7.4% or so of the library. Calls follow the shape of the dose curve; as a rule, active = well fitted curve in the direction sought with a large enough effect; inconclusive = small, poorly fitted or top-dose-only effect, or another doubt; inactive = no such curve, though single readings can be large; an effect the other way counts as inactive or inconclusive. Potency is read from the fitted curve at half-maximal effect.

SMILES	KinaseGlo FLuc	Rab9 promoter act	ELG1 genotoxic	SMN2 splice enh	NPC1 promoter act	FLuc counter
O=C1c2cccc3c(N4CCCCC4)ccc(c23)C(=O)N1CCO	1.6%	?	?	9.6%	?	15.1µM*
O=C(O)c1cccc(-n2cccc2/C=C2/NC(=O)N(c3ccc(Cl)cc3)C2=O)c1	1.3%	-1.9%	1.8%	18.1%	2.9%	26.9µM*
O=C(NNC(=S)NC1CCCCC1)c1cccs1	1.0%	?	0.0%	-37.6%	8.8%	-12.3%
COc1ccc(C(=O)NNC(=O)C(Cc2ccc(O)cc2)NC(=O)c2ccccc2NC(=O)c2ccc(OC)cc2)cc1 (stereo not drawn)	4.0%	-4.7%	0.4%	.	-0.6%	?
CCc1cccc(C)c1NC(=O)CSc1nnc(N)s1	.	.	.	-8.2%	.	2.2%
CC1CCC(=O)N(CCSc2ccccc2)CC1 (stereo not drawn)	.	0.891µM*	?	.	1.12µM*	5.36µM*
CCCCc1nc2c(c3c1C[C@H](C)OC3)CN(S(=O)(=O)c1c(C)noc1C)CC2	-7.9%[7.66 µM]	.	.	4.2%[9.22 µM]	.	.
Cc1ccn2c(=O)nc(SCC(=O)NCc3ccccc3)nc2c1	.	-3.5%	0.3%	.	1.4%	-2.9%
COc1ccc2nc(NC(=O)CSc3ccccc3)sc2c1	3.2%	12.8%	?	-11.5%	16.9%	16.9µM*
CC(C)NC(=O)c1ccc(-c2ccccc2C(F)(F)F)o1	0.0%	24.9%	10.3%	?	22.4%	?
CC(NC(=O)c1cc2ccccn2n1)c1ccccc1 (stereo not drawn)	.	.	.	.	.	0.0%
Cn1c(=O)n(C)c2cc3[nH]cnc3cc21	.	11.9%	5.8%	.	-4.2%	0.3%
O=C(Nc1ccccc1C(=O)Nc1nncs1)c1ccccc1	.	-2.1%	-8.5%	.	-3.0%	21.3µM*
O=C(O)CCc1ccc(-c2ccc(Br)cc2)n1Cc1ccco1	1.2%	-6.1%	-0.5%	-6.2%	-2.6%	3.6%
CCN(CC(=O)Nc1ccc(NC(C)=O)cc1)C(=O)c1cccc(S(=O)(=O)N2c3ccccc3CC2C)c1 (stereo not drawn)	.	8.4%	1.5%	.	-11.1%	?
Cc1ccccc1C(=O)N/N=C/c1ccsc1C	-7.8%	5.62µM*	?	15.8µM*	?	10.7µM*
COc1cccc(NC(=O)C(=O)c2cn(CC(=O)N3CCCC3)c3ccccc23)c1	.	18.4%	-4.4%	.	14.6%	5.36µM*
Cc1ccc(OCc2nc(-c3ccc(C(=O)N4CCN(c5ccccc5F)CC4)cc3)oc2C)cc1	.	.	.	.	.	-9.9%
CC(=O)Nc1cccc(N=NN2CCCCC2)c1	-0.2%	14.2%	9.0%	0.4%	7.3%	16.9µM*
CN(C)c1ccc(/C=C/c2nc3ccccc3c(=O)[nH]2)cc1	.	0.0891µM*	0.58µM*	.	0.112µM*	0.213µM*
CC(NC(=O)COc1ccc(S(=O)(=O)N2CCOCC2)cc1)c1ccccc1 (stereo not drawn)	.	-4.8%	0.5%	.	-1.4%	6.4%
O=c1cnnc(N/N=C/C2CC=CCC2)[nH]1 (stereo not drawn)	1.1%	-2.2%	0.6%	3.1%	-0.6%	-4.1%
C=CCNC(=O)c1ccc(OC2CCN(S(=O)(=O)N(C)C)CC2)cc1	0.9%	?	13.8%	.	16.0%	16.9µM*
COc1ccc(C(CNC(=O)c2cccc(S(=O)(=O)N3CCOCC3)c2)N2CCCC2)cc1 (stereo not drawn)	.	-1.7%	3.7%	.	-0.4%	-1.4%
CCOc1ccc(-c2cc(C(=O)N3CCN(c4cc(Cl)ccc4C)CC3)c3ccccc3n2)cc1	.	.	.	.	.	9.53µM*
